The whole screen tested about 2,100 compounds, of which about 300 (14%) were called active. Not shown: some 2% with an inconclusive outcome.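 How the source made its calls: active means every replicate test run called active, with the signal falling and half-maximal concentration within twice the top valid dose; inconclusive means the replicate test runs disagree in their calls; inactive means every test run inactive, including effects in the opposite direction.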 Only a sample is shown. Entries with a potency or affinity are not part of this list.
Experiment: inhibitors of PGC1a acetylation in cells, dose response, cell-based, cherry-picked samples (AID 720514);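 further: 0% = neutral control wells and -100% = positive control wells; actives lower the acetylation signal so they count as inhibitors of PGC1a acetylation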
Conditions: U2OS PGC1a acetylation, AlphaLISA, overnight; series mostly up to 19.5 µM; activity change, negative = inhibition: at the top concentration

| SMILES | activity change, negative = inhibition |
| --- | --- |
| Cc1c(C(=O)NCCSCc2c(F)cccc2Cl)cnn1-c1ccc(Cl)cc1 | 111% (inactive) |
| CC1CN(S(=O)(=O)c2ccc(C(=O)NCCCn3ccnc3)cc2)CC(C)O1 (stereo not drawn) | 293% (inactive) |
| O=C(c1cccc([N+](=O)[O-])c1)N1CCc2ccccc21 | 48% (inactive) |
| CCN(CC)CC(=O)N1c2ccccc2CCc2ccc(NC(=O)c3cc(OC)c(OC)c(OC)c3)cc21 | 49.2% (inactive) |
| CC(C)(C)c1ccc(NC(=O)N2CCN(c3ccc([N+](=O)[O-])cn3)CC2)cc1 | 138% (inactive) |
| Cc1noc(C)c1S(=O)(=O)Nc1ccc2c(c1)C(=O)N([C@@H](C)CO)C[C@@H](C)[C@@H](CN(C)Cc1ccc3c(c1)OCO3)OCCCC[C@@H](C)O2 | 52% (inactive) |
| CNC[C@H]1OCCCC[C@@H](C)Oc2ccc(NS(=O)(=O)c3ccccc3)cc2C(=O)N([C@H](C)CO)C[C@@H]1C | 48.2% [at 21 µM] (inactive) |
| C[C@@H]1CN([C@H](C)CO)C(=O)c2cc(N(C)C)ccc2O[C@@H](C)CCCCO[C@H]1CN(C)C(=O)Cc1ccccc1 | 77.6% (inactive) |
| C[C@@H]1CCCCO[C@@H](CN(C)CC2CC2)[C@H](C)CN([C@H](C)CO)C(=O)c2cc(NS(=O)(=O)c3ccccc3)ccc2O1 | 39.4% (inactive) |
| Cc1noc(C)c1S(=O)(=O)Nc1ccc2c(c1)C(=O)N([C@H](C)CO)C[C@H](C)[C@H](CN(C)C(=O)c1ccncc1)OCCCC[C@@H](C)O2 | 23.5% (inactive) |
| Cc1ccc(S(=O)(=O)Nc2ccc3c(c2)C(=O)N([C@@H](C)CO)C[C@@H](C)[C@H](CN(C)C(=O)Nc2cccc4ccccc24)OCCCC[C@H](C)O3)cc1 | 58.5% (inactive) |
| C[C@@H]1CCCCO[C@@H](CN(C)Cc2ccc(Cl)c(Cl)c2)[C@H](C)CN([C@@H](C)CO)C(=O)c2cc(NC(=O)CCC(F)(F)F)ccc2O1 | 32.3% (inactive) |
| O=C(OCc1nc2ccsc2c(=O)[nH]1)c1cccc(S(=O)(=O)N2CCOCC2)c1 | 5.56% (inactive) |
| NCC[C@H]1CC[C@@H](NC(=O)C2CCCCC2)[C@@H](CO)O1 | 27.4% (inactive) |
| O=C(C[C@H]1CC[C@H]2[C@@H](COC[C@@H](O)CN2C(=O)c2cc(Cl)cc(Cl)c2)O1)N1CCc2ccccc2C1 | 79.8% (inactive) |
| CCc1nnc(NC(=O)Cc2ccc(S(=O)(=O)N3CCCCC3)cc2)s1 | 44% (inactive) |
| COc1ccc(NC(=O)Cn2ncc(Cl)c(Cl)c2=O)cc1S(=O)(=O)N1CCOCC1 | 67.1% [at 10 µM] (inactive) |
| N#Cc1ccccc1COC(=O)c1ccc2c(c1)OCCO2 | 163% (inactive) |
| Fc1ccc(-c2nn3c(C4COc5ccccc5O4)nnc3s2)cc1 (stereo not drawn) | 135% (inactive) |
| COc1ccc2c(c1)C(C)=CC(C)(C)N2S(=O)(=O)c1ccc(Br)cc1 | 49.3% [at 10 µM] (inactive) |
| OC(COc1ccc(CNCCc2ccc(C(F)(F)F)cc2)cc1)CN1CCCCC1 (stereo not drawn) | 33.5% (inactive) |
| CC1(C)CC(=O)C2=C(C1)Nc1ccccc1N1C(=O)c3ccccc3C21 (stereo not drawn) | 65.3% (inactive) |

| SMILES | activity change, negative = inhibition |
| --- | --- |
| O=C(NCc1csc(-c2cccs2)n1)c1cccc(Cl)c1 | 53.2% [at 10 µM] (inactive) |
| CN1OC(COC(=O)c2ccccc2)CC1c1ccccc1 (stereo not drawn) | 23.1% (inactive) |
| CCC(=O)Nc1ccc(C(=O)Cn2ncc(Cl)c(Cl)c2=O)cc1 | 69% (inactive) |
| O=S(=O)(c1ccccc1)N(CC(F)(F)F)c1ccc(C(O)(C(F)(F)F)C(F)(F)F)cc1 | 84.8% (inactive) |
| COc1ccc(NC(=O)C2(C)Cc3c(-c4cccc(NC(C)=O)c4)ccnc3O2)cc1 (stereo not drawn) | 53.5% (inactive) |
| CCOC(=O)C1=CC[C@@H](c2ccccc2)N(S(=O)(=O)c2ccc(C)cc2)[C@H]1c1cccc(OC)c1 | 58.4% (inactive) |
| Cc1csc(NC(=O)CSc2nsc(SCC(=O)Nc3nc(C)cs3)c2C#N)n1 | 75% (inactive) |
| CN1CCN(c2ccc(CNC(=O)c3ccc(-c4ccnn4C)c4ccoc34)cc2)CC1 | 66.9% (inactive) |
| COc1cc(CN2CCCC(CO)(Cc3cccc(Cl)c3)C2)cc2c1OCO2 (stereo not drawn) | 61.2% (inactive) |
| CCOc1ccc(N(C)S(=O)(=O)c2cc(-c3cc(C)no3)ccc2C(C)C)cc1 | 144% (inactive) |
| C[C@@H]1CN([C@@H](C)CO)C(=O)c2c(c3ccccc3n2C)-c2ccccc2CO[C@@H]1CN(C)C(=O)Nc1ccc2c(c1)OCO2 | 163% [at 21 µM] (inactive) |
| COC(=O)c1cc(S(=O)(=O)N2CCN(c3ccc(C(C)=O)cc3)CC2)c[nH]1 | 112% (inactive) |
| CCC(=O)N(CC)c1nc(-c2ccc(OC)cc2)cs1 | 58.5% (inactive) |
| CSc1nc(NCc2ccco2)c2ccccc2n1 | 41.5% (inactive) |
| Cc1ccc2oc(-c3ccc(NC(=O)c4cccnc4)cc3)nc2c1 | 276% (inactive) |
| CC(C)CCNc1nc(N2CCCC2)c2c(c1C#N)CCN(C)C2 | 68.1% [at 10 µM] (inactive) |
| CC/C(=C(\c1ccc(O)cc1)c1ccc(OCCN(C)C)cc1)c1ccccc1 | 137% [at 10 µM] (inactive) |
| OC(c1ccccc1)(C1CCCCC1)C(CN1CCOCC1)c1ccccc1 (stereo not drawn) | 75.2% [at 10 µM] (inactive) |
| COc1ccccc1CN1CCCC(C(=O)N(C)Cc2ccccc2)C1 (stereo not drawn) | 56.3% [at 10 µM] (inactive) |
| COc1ccc(CCC(=O)NCCS(=O)(=O)N2CCN(c3ccccc3)CC2)cc1 | 49.9% (inactive) |
| CCN1CCN(C(=O)c2ccc3c(=O)n(CCC4=CCCCC4)c(=O)[nH]c3c2)CC1 | 90.2% (inactive) |
| O=[N+]([O-])c1ccc(N2CCN(CC3CCCCC3)CC2)cc1 | 41.3% (inactive) |

| SMILES | activity change, negative = inhibition |
| --- | --- |
| COc1ccc(C(c2nnnn2C2CCCC2)N2CCC(C)CC2)c(OC)c1 (stereo not drawn) | 74.1% (inactive) |
| c1ccc(CN2OCC3Cn4c(nc5ccccc54)C32)cc1 (stereo not drawn) | 31.5% (inactive) |
| c1ccc(Cn2nnnc2C(c2cccs2)N2CCCCCC2)cc1 (stereo not drawn) | 44.4% (inactive) |
| c1ccc(C(c2nnnn2Cc2cccs2)N2CCN(C3CCCC3)CC2)cc1 (stereo not drawn) | 49.8% (inactive) |
| COc1ccc(-n2nnnc2CNC(=O)c2ccc3ccccc3c2)cc1 | 48.8% [at 10 µM] (inactive) |
| CC(C)C(c1nnnn1Cc1ccccc1)N(Cc1ccco1)Cc1cccs1 (stereo not drawn) | 141% (inactive) |
| COc1cccc(CN2C[C@@H]3N[C@H](C2)C3c2ccc(-c3ccccc3F)cc2)c1 (stereo partly drawn) | 46.1% (inactive) |
| CCOC(=O)Cn1cnc2scc(-c3ccccc3)c2c1=O | 18% (inactive) |
| O=C(Cc1ccccc1)Nc1nc(-c2ccc(F)c(F)c2)cs1 | 75% (inactive) |
| Cc1cccc(-c2ccc(C3[C@@H]4CN(C(=O)C5CCCCC5)C[C@H]3N4)cc2)c1 (stereo partly drawn) | 58.1% [at 10 µM] (inactive) |
| COc1cccc(CN2C[C@@H]3N[C@H](C2)C3c2ccc(-c3cccc(C#N)c3)cc2)c1 (stereo partly drawn) | 79.6% (inactive) |
| COc1ccccc1CN1C[C@@H]2N[C@H](C1)C2c1ccc(-c2ccccc2OC)cc1 (stereo partly drawn) | 40.7% [at 21 µM] (inactive) |
| COc1cccc(-c2ccc(C3[C@@H]4CN(Cc5ccccn5)C[C@H]3N4)cc2)c1 (stereo partly drawn) | 59.2% (inactive) |
| COc1cccc(C(=O)c2c[nH]c(C(=O)NCc3cccnc3)c2)c1 | 269% (inactive) |
| CCN(CC)S(=O)(=O)c1c(Br)cc(C)cc1Br | 56.1% (inactive) |
| CCN(CC)c1ccc(N)cc1S(=O)(=O)Nc1ccccc1OC | 63.3% (inactive) |
| O=C(C(Cc1ccccc1)n1cccc1)N1CCN(c2ccccc2)CC1 (stereo not drawn) | 156% (inactive) |
| O=C(c1ccccc1)c1nn(-c2ccc(Cl)cc2)c(=O)cc1C(F)(F)F | 57% [at 10 µM] (inactive) |
| CCn1c(=S)[nH]c2cc(S(=O)(=O)N3CCCCC3)ccc21 | 144% (inactive) |
| C[C@@H]1CN([C@H](C)CO)C(=O)c2cccc(NC(=O)c3ccc(-c4nccs4)cc3)c2O[C@@H]1CN(C)Cc1ccc(C(=O)Nc2ccccc2N)cc1 | 114% (inactive) |
| CC(C)C#Cc1ccc([C@@H]2[C@H](CO)N3C(=O)CN(C(=O)NC4CCCC4)C[C@@H]23)cc1 | 23.8% (inactive) |
| CC1(C)OC(C)(C)/C(=C\c2ccc(OCC(N)=O)cc2)C1=O | 57% [at 10 µM] (inactive) |

| SMILES | activity change, negative = inhibition |
| --- | --- |
| COc1ccc(S(=O)(=O)N(Cc2ccccc2)Cc2nc(-c3ccccc3)no2)cc1 | 68.8% (inactive) |
| Cc1c(OCc2ccc(C(=O)O)cc2)ccc2c(-c3ccccc3)cc(=O)oc12 | 43.5% (inactive) |
| CC(C)NC(=O)Nc1ccc2c(c1)C(=O)N([C@@H](C)CO)C[C@@H](C)[C@@H](CN(C)S(=O)(=O)c1ccccc1)OCCCC[C@H](C)O2 | 43.1% (inactive) |
| C[C@@H]1CN([C@H](C)CO)C(=O)c2cc(N(C)C)ccc2O[C@@H](C)CCCCO[C@H]1CN(C)C(=O)Nc1ccccc1 | 69% (inactive) |
| CC(C)NC(=O)N(C)C[C@H]1OCCCC[C@@H](C)Oc2ccc(NC(=O)Cc3ccccc3)cc2C(=O)N([C@@H](C)CO)C[C@H]1C | 45.8% (inactive) |
| C[C@H](CO)N1C[C@H](C)[C@@H](CN(C)S(=O)(=O)c2ccccc2)OCCCC[C@H](C)Oc2ccc(NC(=O)Nc3cccc4ccccc34)cc2C1=O | 48.3% [at 21 µM] (inactive) |
| COCCOC(=O)N1C(=O)[C@@]2(c3ccccc31)[C@H](c1ccccc1OCCO)N1[C@H](c3ccccc3)[C@H](c3ccccc3)OC(=O)[C@H]1[C@@H]2C(=O)N1CCCCCCC1 | 29.6% (inactive) |
| c1ccc(-c2c(-c3ccccc3)n(Cc3ccco3)c3ncnc(NCCCn4ccnc4)c23)cc1 | 228% (inactive) |
| O=C(CSc1nc2c(sc3ccccc32)c(=O)n1CCc1ccccc1)NCc1ccco1 | 44.7% (inactive) |
| C=CCn1c(SCC(=O)NC(=O)NCc2ccco2)nc2sc(CC)cc2c1=O | 35.5% (inactive) |
| CCOC(=O)c1ccc(NC(=O)Nc2ccc(F)cc2)cc1 | 34.3% (inactive) |
| CC(=O)Nc1ccc(Nc2ncnc3c2cnn3-c2ccc(C)cc2C)cc1 | 105% (inactive) |
| Cc1cc(Nc2cccc(Cl)c2)c2ccccc2n1 | 75.5% (inactive) |
| Cc1cc(C)c(S(=O)(=O)Nc2ccccc2-c2ccccc2)c(C)c1 | 96.5% (inactive) |
| COc1ccccc1-c1ccc2c(c1)O[C@@H](CN(C)Cc1ccc3c(c1)OCO3)[C@@H](C)CN([C@@H](C)CO)S2(=O)=O | 65.4% (inactive) |
| COC(=O)c1ccc(NC(=O)C23CC4CC(C2)CC(n2cnc(Cl)n2)(C4)C3)cc1 | 81.3% (inactive) |
| CCOc1ccc(S(=O)(=O)N2c3ccccc3CC2C)cc1 (stereo not drawn) | 52.3% (inactive) |
| CCOc1ccc(N2C(=O)CC(Cc3ccc(Br)cc3)C2=O)cc1 (stereo not drawn) | 46.2% (inactive) |
| CCCCN=C1NC(=O)C(CC(=O)Nc2ccc(Cl)cc2)S1 (stereo not drawn) | 77.7% (inactive) |
| O=C(Cc1ccccc1)N1CCN(C(=O)c2cccs2)CC1 | 74.4% (inactive) |
| CCN1CCN(c2cc(C)c3cc(NC(=O)c4ccc(Br)o4)ccc3n2)CC1 | 39.5% (inactive) |
| CCN1CCN(c2ncc(C(=O)Nc3cc(Cl)ccc3OC)c3ccccc23)CC1 | 52.8% [at 10 µM] (inactive) |
